Screening data from PubChem.
This is a sample that favours compounds with a hit; in the whole collection about 2.9% have one here.
a7 integrin act: activates integrin-mediated alleviation for muscular dystrophy; hit rate 0.064% among 350,000; alpha7betagal myoblasts, beta-gal FDG fluorescence, 48 h; Potency, µM (series often up to 38.3 µM), for the others: at the top dose activation, usual class: activators; AID 624291; active means well fitted activation curve with a large enough effect; inconclusive means small, poorly fitted or top-dose-only effect; inactive means no such curve, though single readings can be large or run the other way;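 further: potency means the concentration at half of the fitted maximal effect; 100% = response of the positive control SU9516; nearly all actives have a fitted effect of over 60% in size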
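alpha7betagal+/- myoblasts (passage 13, 250/well) treated 48 h at 37C with compounds at 1:260 dilution of DMSO stock. Lysed, then beta-galactosidase activity read as FDG fluorescence (ex 480/em 540) after 30 min, with pre-read for autofluorescence.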
D3 ag: agonists of human D3 dopamine receptor. hit rate 0.58% among 410,000. AID 652048. max activation, %. D3R DiscoveRx beta-arrestin cells, luminescence, 90 min; in the data active means max activation above about 30%; further: 0% is about no effect
Target sequence (P35462 whole entry, looked up): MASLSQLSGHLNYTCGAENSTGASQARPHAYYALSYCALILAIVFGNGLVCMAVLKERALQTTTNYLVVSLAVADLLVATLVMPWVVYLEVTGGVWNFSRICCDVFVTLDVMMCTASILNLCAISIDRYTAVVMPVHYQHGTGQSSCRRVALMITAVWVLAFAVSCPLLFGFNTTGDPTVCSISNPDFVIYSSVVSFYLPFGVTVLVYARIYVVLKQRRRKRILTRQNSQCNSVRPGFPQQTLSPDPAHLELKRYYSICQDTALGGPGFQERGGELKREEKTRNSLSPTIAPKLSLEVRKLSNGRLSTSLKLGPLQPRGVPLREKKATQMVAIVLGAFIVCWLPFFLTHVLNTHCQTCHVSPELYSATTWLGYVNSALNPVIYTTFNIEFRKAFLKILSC
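Agonist-mode cell screen: cells plated at 1500/well and incubated overnight at 37 °C, then exposed to library compounds for 90 min at 37 °C. Detection reagent was added for 30–60 min at room temperature, and luminescence was read.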
DRD3 antagonist: blocks the human D3 dopamine receptor. P35462. D3R cells, DiscoveRx beta-arrestin luminescence, antagonist mode; hits give low values. max response, negative = inhibition, %. hit rate 2.5% among 360,000; in the data active means max response below about -50%; inconclusive means no clear call, values can overlap the other calls; further: on the % scale 0 is the no-effect control and ±100 the full control effect
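Cells expressing the human receptor were seeded at 1500 cells/well, incubated overnight at 37 degrees C in 5% CO2, then exposed to library compounds with dopamine controls for 90 minutes at 37 degrees C before luminescent detection.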
* = called active by the depositor; ? = inconclusive; · = no result shown; ! = not confirmed by another sample.

SMILES	a7 integrin act	D3 ag	DRD3 antagonist
O=P(c1ccccc1)(c1ccccc1)c1ccccc1C(Br)Br	-8.6%	3.0	-67.0*
CSc1ccccc1-c1nnc(-c2ccc(C)cc2)o1	-5.9%	-1.0	6.8
COc1ccc(CC2(CO)CCN(Cc3cc4ccccc4o3)CC2)cc1	-40.8%	24.9	-56.2*
Cc1ccc(Nc2nc(C)nc3c2oc2ccccc23)cc1	8.1%	8.7	36.8
CCOC(=O)c1c(CC(C)C)csc1NC(=O)COC(=O)C1=NNC(=O)CC1	-1.2%	3.9	2.7
CCc1ccc(-n2c(=O)c3sc4ccccc4c3n(Cc3cccc(F)c3)c2=O)cc1	·	0.7	·
c1ccc(COc2ncnc3c2ncn3CCCN2CCN(Cc3cccc4ccccc34)CC2)cc1	-64.0%	-5.3	-67.1*
CNCCOc1ccccc1OC(C)C	-17.2%	-16.5	-79.5*
CCSc1nnc2n(-c3cccc(C)c3)c(=O)c3c4c(sc3n12)CCCC4	·	37.0*	·
CN(C)c1nc(N)nc(-c2cccnc2)n1	16.3%	-3.4	-12.1
COCCCNCCOc1ccccc1-c1ccccc1	-23.8%	-35.7	-80.6*
CCNC(=O)C1(C)CCCN(CCOc2ccc(OC)cc2)C1 (stereo not given)	·	-3.3	-20.8
COc1cc(OC)c(C#N)c(S(=O)(=O)Cc2ccccc2)c1	26.4%	-9.4	-15.9
CCN1CCCC1CNC(=O)c1ccc2c(c1)N(Cc1ccccc1F)C(=O)c1ccccc1S2(=O)=O (stereo not given)	-34.3%	-12.7	12.6
CC(C(=O)Nc1ccccc1-c1ccccc1)N1CCN(C(=O)c2ccccc2)CC1 (stereo not given)	-27.2%	-0.2	-11.1
O=C1/C(=C/c2ccc(N3CCOCC3)o2)SC(=Nc2ccccc2)N1CCc1c[nH]c2ccccc12	-62.6%	-8.7	-69.4*
Cc1cc2c(cc1S(=O)(=O)NCc1ccccc1)n(C)c(=O)c(=O)n2C	-6.1%	-6.7	0.0
C=CCn1nc2ccccc2c1OC	16.8%	-6.1	-26.5
CCOC(=O)c1c(C)[nH]c(C)c1S(=O)(=O)N1CCN(c2cc(Cl)ccc2C)CC1	·	-25.4	·
Cc1c(Nc2ccc3nonc3c2[N+](=O)[O-])c(=O)n(-c2ccccc2)n1C	-18.0%	0.8	-1.4
CCOCCCNC(=O)C(c1ccc(OC)cc1)N(Cc1ccc2c(c1)OCO2)C(=O)CNC(C)=O (stereo not given)	11.7%	1.0	61.9
CC#CC(=O)N1CCCC(Cc2cccc(OC)c2)(C(=O)OCC)C1 (stereo not given)	-35.1%	10.9	-8.5
Cc1ccc(-c2c[n+](CC(=O)Nc3ccc(C)cc3C)c3n2CCC3)cc1	0.7%	-20.6	?
OC1c2cc(Cl)cc(Cl)c2N=C2CCCN21 (stereo not given)	·	-11.7	-59.3*
COc1ccc(NC(=O)C2CCN(C(=O)Cc3ccccc3)CC2)c(OC)c1	15.0%	-4.7	-9.0
SMILES	a7 integrin act	D3 ag	DRD3 antagonist
O=C(NC1CCN(CCc2c[nH]c3ccccc23)CC1)c1ccccc1	-43.7%	-20.4	-102.5*
C[C@H](CO)N1C[C@H](C)[C@@H](CN(C)C(=O)Nc2ccc(C(F)(F)F)cc2)Oc2ccc(NC(=O)Cn3cnnn3)cc2C1=O	1.8%	-4.8	26.4
O=C1CC(c2ccccc2)CC(=O)C1Sc1ccc(Cl)cc1 (stereo not given)	26.7%	-13.8	-53.4*
O=c1c2ccccc2n2c(-c3ccccc3F)nnc2n1CCc1ccccc1	·	6.3	·
Cc1ccc(CNCc2cc3c(C(C)(C)C)nn(-c4ccccc4)c3[nH]c2=O)cc1	-25.8%	-32.8	?
CCOC(=O)C1Nc2ccccc2C2C(O)C(O)CC12 (stereo not given)	18.2%	-34.3	-52.0*
O=C1c2oc3ccccc3c(=O)c2C(c2ccc(O)cc2)N1c1nccs1 (stereo not given)	-7.2%	2.8	-3.6
Cc1cc(Nc2ccccc2C(=O)O)n(-c2cccc(Cl)c2)n1	-0.5%	0.5	53.4
S=C(Nc1nc2c(s1)CCCC2)NC1CC1	1.5%	0.0	0.0
CCN1C(=O)[C@H]2[C@H]3CN=C(SCc4ccc(Cl)cc4)N3[C@@](Cc3ccccc3)(C(=O)OC)[C@H]2C1=O	29.8%	-48.0	-62.7*
COC(C(=O)Nc1ccnn1C1CCN(C(=O)c2cccc(F)c2)CC1)c1ccccc1 (stereo not given)	13.4%	5.3	-15.0
O=C(NCCN1CCN(c2cccc(Cl)c2)CC1)Nc1ccccc1	-1.4%	-3.7	-91.2*
